The campaign covered roughly 140,000 compounds. About 4,300 (3.1%) were called active. Roughly 21% stayed inconclusive and do not appear here. The sample holds actives, similar compounds and a random draw of the others, so the mix is not that of the screen. Unmarked numbers belong to inactive results.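 Rule for the calls: active = readout at or below -70, meaning at least 70% loss of cells showing the perinucleolar compartment, a nuclear body marking cancer cells; inconclusive = readout between -30 and a set limit; inactive = the rest.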

The test in a line: High Content Assay for Compounds that inhibit the Assembly of the Perinucleolar Compartment.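 Note: plate controls were DMSO wells for no effect and camptothecin positive control wells for full effect.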 The conditions noted are these: PC3M PTB-GFP, PNC prevalence imaging, 16 h; at 10 µM; hits give low values. The text has this: High Content Assay for Compounds that inhibit the Assembly of the Perinucleolar Compartment NIH Chemical Genomics Center [NCGC] NIH Molecular Libraries Probe Centers Network [MLPCN] MLPCN Grant: MH082371-01A2 Assay Submitter (PI): Sui Huang, Northwestern University, Feinberg School of Medicine, Cell and Molecular Biology, Chicago, Illinois. The perinucleolar compartment (PNC) is a non-membrane-bound nuclear subdomain that is associated with but structurally distinct from the nucleolus. The PNC is a heritable trait, in which the number of PNCs per cell in daughter cells often mimics that of their mother cells. The PNC is heterogeneous in shape, is stable through interphase, disassembles during mitosis, and reassembles in early G1. The PNC is concentrated with newly synthesized RNA polymerase III (pol III) RNAs (MRP RNA, RNAse P H1 RNA, hY RNAs[hY1, 2, 5], Alu RNA, and SRP [7SL] RNA) and RNA binding proteins (nucleolin, PTB, CUG-BP, KSRP, Raver1, Raver2, and Rod). […] Extensive in vitro studies have shown that the PNC is unique to tumor cells and preferentially forms in tumor cells derived from solid tissues. Examination of cancer cell lines from various origins and malignant capacities has shown that PNC prevalence correlates with the malignancy of tumors and has the potential to be developed as a pan-cancer prognostic marker. […] Although the PNC is associated with a DNA locus and a handful of components have been identified, much remains to be investigated regarding the structure and function of the PNC and its mechanistic link to cancer. We have previously shown that PNC prevalence reduction is a valid strategy to identify compounds that can be used to study the structure and function of the PNC. It is necessary, however, to create a screening platform that is able to test a large number of compounds in an automated fashion. Here we report the development and robustness of an automated whole-cell phenotypic image-based screening assay that is capable of identifying such compounds.
PNC High Content Imaging Assay Procedure: 1. Cells at a density of 75-90% confluency in T175 flasks were harvested using 7 ml TrypLE Express cell dissociation reagent. After dissociation (5 minutes room temperature incubation) 10 ml of complete media was added to the TrypLE/cell suspension. The liquid was transferred to a 50 ml Conical tube and cells were pelleted at 1000 RPM for 5 min. Supernatant was removed and cells were resuspended to a final density of 150-200 cells/ul in complete media. 2. Cells were plated in 5 ul volume (750-1000 cells/well) into 1536 well Black uclear Aurora Low Base plates and allowed to recover and adhere at 37 C in a humidified 5% CO2 incubator for 4 hours. 3. After 4 hour incubation, compound libraries (23 nl of […] in columns 5-48) were transferred to the plates in duplicate using a 1536 well pintool. Camptothecin positive control (59 uM final) was added to column 2 and 1:3 dilutions of camptothecin was added to column 3. DMSO negative controls were present in columns 1 and 4. 4. After a 16 hour incubation in the 37 C incubator, cells were fixed by the addition of 4 ul of 6% EM grade paraformaldehyde (containing 0.1% triton X 100) directly to the cells. The plates were incubated at room temperature for 20 minutes. The liquid was removed using a 32 channel Kalypsys aspirator and the fixed cells were washed twice with 5 ul PBS followed by a final addition of 5 ul PBS containing 1 ug/ml Hoechst 33342. 5. Fixed plates were sealed and sotred at 4C until imaged. 6. Plates were imaged on an InCell 1000 automated microscope using a 20 x objective, a standard FITC filter set, no camera binning, and an exposure time of ~100-150 msec/well. 7. Data analysis. PNC prevalence was determined using the Multitarget analysis module from InCell Workstation software (V3.5 ) and analysis was run on a quad core workstation using the Incell Developer Toolbox (V1.7). […]
As to `CC(C(=O)Nc1ccc(Cl)cc1Cl)N1CC=C(c2ccccc2)CC1` (stereo not given), the activity change (PNC), negative = inhibition is 38%.
In the case of `CC(C)N(CC#CCC1(O)c2ccccc2-c2ccccc21)C(C)C`, the activity change (PNC), negative = inhibition is 48.8%.
For `Cc1cccc(OP(=O)(Oc2cccc(C)c2)OC(c2ccccc2)C(F)(F)F)c1` (stereo not given) the value was -3.33%; for `Cc1ccc(Cn2c(C)c3cnn(CC(=O)N4CCC5(CC4)OCCO5)c(=O)c3c2C)cc1`, -100% (active).
The figure for `CN(C)CC1CCCCC1OC(=O)c1ccc(Cl)c(Cl)c1` (stereo not given) is -10.5%.
As to `Cc1ccc(-n2c(C)cc(/C=C3\C(=O)NC(=O)N(C)C3=O)c2C)cc1C`, the activity change (PNC), negative = inhibition is 23.8%.
For `CN1CCN(c2cc(N3CCNCC3)ccc2[N+](=O)[O-])CC1` the value was 12.6%; for `Cc1ccc(-n2c(-c3ccc([N+](=O)[O-])cc3)nc3ccccc3c2=O)cc1`, -17%.
For `Cc1ccc2c(c1)C1CN(C)CCC1N2C(=O)Cn1nnc(-c2ccccc2F)n1` (stereo not given) the value was -101% (active); for `O=C1N=c2ccccc2=C/C1=C\c1c(O)[nH]c(=S)[nH]c1=O`, -19.2%.
For `CC(=NCc1ccc2c(c1)OCO2)c1c(O)[nH]c(=O)[nH]c1=O`, the activity change (PNC), negative = inhibition is -17.3%.
On to `O=C1NC(=O)C(CCc2ccccn2)(Cc2cccc(Cl)c2Cl)C(=O)N1c1ccc(Br)cc1` (stereo not given), for which the activity change (PNC), negative = inhibition is -14.3%.
Take `O=C(CCCn1c(=O)[nH]c2cc(Cl)ccc2c1=O)N1CCC2(CC1)OCCO2`: the activity change (PNC), negative = inhibition was 44%.
The figure for `Cc1ccnc(-n2c(C)cc(/C=C3\C(=O)NC(=S)N(C)C3=O)c2C)c1` is -11.7%; for `CN(C)C(=O)Oc1cc(=O)n2c3c(cccc13)CCC2` it is 23.5%; for `c1cc2c(cc1CCNC1CCCCCC1)OCO2` it is -119% (active).
For `C=CCn1c(O)c(/C=N/N2CCOCC2)c(=O)[nH]c1=S` the value was 60.9%; for `COc1ccc(-c2nc(CS(=O)CC(=O)N3CCC4(CC3)OCCO4)c(C)o2)cc1` (stereo not given), -14.2%; for `CCCCCn1c(=O)c(C(=O)Nc2c(C)n(C)n(-c3ccccc3)c2=O)c(O)c2ccccc21`, -20.3%.
Regarding `OC(CNC1CCCCC1)c1ccccc1` (stereo not given), the activity change (PNC), negative = inhibition was 38.6%.
The figure for `O=C1NC(=O)N(c2ccc(F)cc2)C(=O)/C1=C/c1ccc2c(c1)CCCN2Cc1ccccc1` is -20.7%.
With `CCCCCn1c(=O)c(C(=O)NCc2ccccn2)c(O)c2ccccc21`, the activity change (PNC), negative = inhibition is -112% (active).
In the case of `CNC(=S)N/N=C1\C2CN3CCN(C2)CC1(c1ccccc1)C3`, the activity change (PNC), negative = inhibition is -18.5%.
For `CCOC(=O)C(O)(c1ccc(N=Cc2ccccc2O)c(C)c1)C(F)(F)F` (stereo not given) the value was -11.8%; for `CC1=C(C(=O)Nc2ccccc2)SCCO1`, -98% (active).

(Values after PubChem BioAssay AID2417 (National Center for Advancing Translational Sciences (NCATS), 2010).)
